Records with an inconclusive call do not appear. Calls of active or inactive are those of the source. Unless noted, calls follow the shape of the dose curve; as a rule, active = well fitted curve in the direction sought with a large enough effect in the repeat runs; inconclusive = weak or mixed curves; inactive = no such curve, though single readings can be large; an effect the other way counts as inactive or inconclusive.
What was measured:
[1] = target: Thyrotropin receptor (Homo sapiens) (UniProt P16473); test: qHTS assay to identify small molecule agonists of the thyroid stimulating hormone receptor (TSHR) signaling pathway (AID 1224843; calls by dose curve; also: nearly all actives have a fitted effect of over 45% in size)
Outline: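 HEK293 cells stably bearing the thyrotropin receptor were plated at 800 cells/well and challenged with compound (30 min, RT). Accumulated cAMP was quantified via cAMP-d2 competing for cryptate-tagged antibody.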

[2] = qHTS assay to identify small molecule agonists of the hypoxia (HIF-1) signaling pathway - cell viability counter screen (AID 1224844; calls by dose curve; also: nearly all actives have a fitted effect of over 50% in size)
Outline: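 ME-180 HRE-bla cells, 2,000/well, 0.5% dialyzed FBS; 5 hr settle, 17 hr compound at 37C/5% CO2; CCF4-AM reporter read first, then CellTiter-Glo luminescence after 30 min RT.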

[3] = qHTS assay to identify small molecule agonists of H2AX (AID 1224845; active = well fitted activation curve with a large enough effect in the signal ratio in the repeat runs, not every such curve was filed as active; the % refers to the signal ratio)
Outline: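 Phospho-H2AX Ser139 measured by HTRF (ex 320 nm; em 665 and 620 nm) after 24 hr antibody incubation. Compounds, 15 concentrations, 0.76% DMSO, were applied to CHO-K1 cells for 3hr at 37C before lysis.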

[4] = qHTS assay to identify small molecule agonists of the hypoxia (HIF-1) signaling pathway (AID 1224846; active = well fitted activation curve with a large enough effect in the signal ratio in the repeat runs, not every such curve was filed as active; the % refers to the signal ratio)
Outline: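 Cell line: CellSensor HRE-bla ME-180; 2,000 cells/well; 0.5% dialyzed FBS; 5 h preincubation; DMSO compound pin transfer; 17 h, 37C, 5% CO2; CCF4-AM added; bla FRET signal scored for activation.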

[5] = qHTS assay to identify small molecule agonists of H2AX - cell viability counter screen (AID 1224847; calls by dose curve;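 also: wild-type CHO-K1 cells; top concentration of the series differs between compounds; nearly all actives have a fitted effect of over 30% in size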)
Outline: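 After overnight plating of 1000 CHO-K1 cells per well, a 15-concentration compound series was applied for 3 hr at 37C. Luminescence from CellTiter-Glo, read following 30 min at room temperature, reflected cell viability.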

[6] = qHTS RealTime-Glo MT Cell Viability Assay in HepG2 cells - 24 hour (AID 1224867); also: nearly all actives have a fitted effect of over 50% in size
Outline: (§1)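 HepG2 cells were seeded at 600 cells/well together with NanoLuc luciferase and a cell-permeant prosubstrate, preincubated 5 h at 37 C/5% CO2, then pin-dosed with compounds in DMSO. Nonlytic luminescence from viable cells was read at each time point.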

[7] = qHTS RealTime-Glo MT Cell Viability Assay in HEK293 cells - 32 hour (AID 1224868); also: top concentration of the series differs between compounds; nearly all actives have a fitted effect of over 50% in size
Outline: (§2)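 HEK293 cells were seeded at 600 cells/well together with NanoLuc luciferase and cell-permeant prosubstrate, preincubated 5 h at 37 C/5% CO2, then given compound in DMSO by pintool. Luminescence from viable-cell prosubstrate reduction was read repeatedly over 40 h.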

[8] = A CellTox Green Cytotoxicity Assay to monitor cytotoxicity in HEK293 cells - 0 hour (AID 1224869); also: nearly all actives have a fitted effect of over 50% in size
Outline: (§3)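 Nonlytic real-time cytotoxicity: HEK293 + CellTox Green reagent plated, 5 h preincubation, pintool compound addition (23 nL in DMSO), 37 C for 40 h, fluorescence measured at successive time points.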

[9] = qHTS RealTime-Glo MT Cell Viability Assay in HepG2 cells - 40 hour (AID 1224870); also: nearly all actives have a fitted effect of over 50% in size
Outline: (§4)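 Real-time viability: cells seeded at 600 per well together with NanoLuc and cell-permeant prosubstrate, compounds added after 5 h incubation. Luminescence tracked at 0, 8, 16, 24, 32 and 40 h of exposure.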

[10] = A CellTox Green Cytotoxicity Assay to monitor cytotoxicity in HEK293 cells - 40 hour (AID 1224871); also: nearly all actives have a fitted effect of over 45% in size
Outline: as §3

[11] = qHTS RealTime-Glo MT Cell Viability Assay in HEK293 cells - 16 hour (AID 1224872)
Outline: as §2

[12] = qHTS RealTime-Glo MT Cell Viability Assay in HepG2 cells - 8 hour (AID 1224873); also: nearly all actives have a fitted effect of over 55% in size
Outline: as §4

[13] = qHTS RealTime-Glo MT Cell Viability Assay in HEK293 cells - 40 hour (AID 1224874); settings: RealTime-Glo luminescence; max response: hits give low values; also: nearly all actives have a fitted effect of over 50% in size
Outline: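 Cells were seeded together with NanoLuc luciferase and a prosubstrate that viable cells reduce to a luciferase substrate. After a 5 h incubation at 37 C/5% CO2, compounds were added and luminescence was measured repeatedly during 40 h of treatment.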

[14] = A CellTox Green Cytotoxicity Assay to monitor cytotoxicity in HEK293 cells - 24 hour (AID 1224875); also: nearly all actives have a fitted effect of over 45% in size
Outline: as §3

[15] = A CellTox Green Cytotoxicity Assay to monitor cytotoxicity in HepG2 cells - 16 hour (AID 1224876); also: nearly all actives have a fitted effect of over 45% in size
Outline: (§5)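 Read-out is fluorescence of a cyanine dye excluded from live cells that stains DNA of dead HepG2 cells, with signal proportional to cytotoxicity. Plates were read at 0, 8, 16, 24, 32 and 40 h after compound addition.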

[16] = qHTS RealTime-Glo MT Cell Viability Assay in HepG2 cells - 32 hour (AID 1224877); also: nearly all actives have a fitted effect of over 55% in size
Outline: as §1

[17] = A CellTox Green Cytotoxicity Assay to monitor cytotoxicity in HepG2 cells - 24 hour (AID 1224878); also: nearly all actives have a fitted effect of over 45% in size
Outline: as §5

[18] = A CellTox Green Cytotoxicity Assay to monitor cytotoxicity in HepG2 cells - 40 hour (AID 1224879); also: nearly all actives have a fitted effect of over 40% in size
Outline: as §5

[19] = qHTS assay to identify small molecule antagonists of the estrogen related receptor (ERR) signaling pathway from Tox21 library (AID 1224848); also: nearly all actives have a fitted effect of over 50% in size; also: potency is read from the fitted curve at half-maximal effect
Outline: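 Reading was by luminescence 30 min after ONE-Glo addition. Before that, ERR cells at 2,000 per well had rested 6 h at 37 C/5% CO2 and then received pin-tooled compounds in DMSO for 18 h at 37 C.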

[20] = qHTS assay to identify small molecule agonists of the estrogen related receptor (ERR) signaling pathway from Tox21 library (AID 1224849; calls by dose curve; also: nearly all actives have a fitted effect of over 15% in size); settings: ERR reporter cell line, ONE-Glo luciferase, 18 h; at 92.4 µM (top of the series) unless noted
Outline: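 ERR cells, 6 h pre-incubation 37 C/5% CO2; cpd in DMSO pinned; 18 h 37 C; ONE-Glo added, 30 min RT; luminescence read. Agonist mode, qHTS.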
% is scaled to controls: 0 for no effect and ±100 for the full control effect.

Thyrotropin receptor (Homo sapiens), sequence (P16473 whole entry, looked up): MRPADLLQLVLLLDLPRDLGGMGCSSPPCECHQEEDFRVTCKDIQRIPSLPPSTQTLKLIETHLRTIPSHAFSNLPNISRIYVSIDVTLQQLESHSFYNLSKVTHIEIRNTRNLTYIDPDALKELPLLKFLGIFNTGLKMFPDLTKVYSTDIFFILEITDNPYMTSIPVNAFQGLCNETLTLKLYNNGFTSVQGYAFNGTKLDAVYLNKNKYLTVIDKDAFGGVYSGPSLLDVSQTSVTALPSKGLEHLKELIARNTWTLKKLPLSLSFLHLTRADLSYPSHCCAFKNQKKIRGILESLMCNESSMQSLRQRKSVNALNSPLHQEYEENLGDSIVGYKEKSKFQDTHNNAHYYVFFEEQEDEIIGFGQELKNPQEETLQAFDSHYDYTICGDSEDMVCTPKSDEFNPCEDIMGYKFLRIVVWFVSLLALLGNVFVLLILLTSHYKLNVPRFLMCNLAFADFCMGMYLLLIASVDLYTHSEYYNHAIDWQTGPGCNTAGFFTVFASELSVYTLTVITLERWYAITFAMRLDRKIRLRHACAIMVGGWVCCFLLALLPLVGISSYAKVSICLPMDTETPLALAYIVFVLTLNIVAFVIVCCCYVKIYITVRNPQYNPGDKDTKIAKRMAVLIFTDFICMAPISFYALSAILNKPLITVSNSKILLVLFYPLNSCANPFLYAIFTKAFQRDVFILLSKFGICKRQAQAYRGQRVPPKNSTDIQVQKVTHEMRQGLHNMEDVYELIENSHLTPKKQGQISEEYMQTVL

C1COC1
inactive: Potency [1] | Potency [2] | Potency [3] | outcome [4] | Potency [5] | Potency [6] | Potency [7] | Potency [8] | Potency [9] | Potency [10] | Potency [11] | Potency [12] | max response [13] 6.53% | Potency [14] | Potency [15] | Potency [16] | Potency [17] | Potency [18]

O=C1Cc2cc(Cl)ccc2N1
inactive: Potency [1] | Potency [2] | Potency [3] | outcome [4] | Potency [5] | Potency [19] | activity change, positive = activation [20] 0.547% [at 42.5 µM] | Potency [6] | Potency [7] | Potency [9] | Potency [12] | Potency [14] | Potency [15] | Potency [16] | Potency [17] | Potency [18]

CCCCC(CC)CN (stereo unspecified)
inactive: Potency [1] | Potency [2] | Potency [3] | outcome [4] | Potency [5] | Potency [19] | activity change, positive = activation [20] 2.45% | Potency [6] | Potency [7] | Potency [8] | Potency [9] | Potency [11] | Potency [12] | max response [13] 4.35% | Potency [14] | Potency [15] | Potency [16] | Potency [17] | Potency [18]

CC(CO)CO
inactive: Potency [1] | Potency [2] | Potency [3] | outcome [4] | Potency [5] | Potency [19] | activity change, positive = activation [20] 0.194% | Potency [6] | Potency [7] | Potency [8] | Potency [9] | Potency [10] | Potency [11] | Potency [12] | max response [13] 3.5% | Potency [14] | Potency [15] | Potency [16] | Potency [17] | Potency [18]

C=C(C)CCCC(C)CCO (stereo unspecified)
inactive: Potency [1] | Potency [2] | Potency [3] | outcome [4] | Potency [5] | Potency [6] | Potency [7] | Potency [8] | Potency [9] | Potency [10] | Potency [11] | Potency [12] | max response [13] -17.9% | Potency [14] | Potency [15] | Potency [16] | Potency [17] | Potency [18]

CCCCCCC(C)(C)C(=O)O
inactive: Potency [1] | Potency [2] | Potency [3] | outcome [4] | Potency [5] | activity change, positive = activation [20] -23% | Potency [6] | Potency [7] | Potency [8] | Potency [9] | Potency [10] | Potency [11] | Potency [12] | max response [13] 4.14% | Potency [14] | Potency [15] | Potency [16] | Potency [17] | Potency [18]

Cc1cscn1
inactive: Potency [1] | Potency [2] | Potency [3] | outcome [4] | Potency [5] | Potency [6] | Potency [7] | Potency [8] | Potency [9] | Potency [10] | Potency [11] | Potency [12] | max response [13] 11.3% | Potency [14] | Potency [15] | Potency [16] | Potency [17] | Potency [18]

CC(C)=CC(=O)C=C(C)C
inactive: Potency [1] | Potency [2] | Potency [3] | outcome [4] | Potency [5] | Potency [19] | activity change, positive = activation [20] 0.257% | Potency [6] | Potency [7] | Potency [8] | Potency [9] | Potency [10] | Potency [11] | Potency [12] | max response [13] 9.12% | Potency [14] | Potency [15] | Potency [16] | Potency [17] | Potency [18]

O=C=Nc1ccc(Cl)c(Cl)c1
inactive: Potency [1] | Potency [2] | Potency [3] | outcome [4] | Potency [5] | activity change, positive = activation [20] -41% | Potency [6] | Potency [7] | Potency [8] | Potency [9] | Potency [10] | Potency [11] | Potency [12] | max response [13] -3.97% | Potency [14] | Potency [15] | Potency [16] | Potency [17] | Potency [18]
active: Potency [19] 26.9 µM

CCC=CC#N
inactive: Potency [1] | Potency [2] | Potency [3] | outcome [4] | Potency [5] | Potency [6] | Potency [7] | Potency [8] | Potency [9] | Potency [10] | Potency [11] | Potency [12] | max response [13] 10.8% | Potency [14] | Potency [15] | Potency [16] | Potency [17] | Potency [18]

CC(O)c1ccccc1 (stereo unspecified)
inactive: Potency [1] | Potency [2] | Potency [3] | outcome [4] | Potency [5] | Potency [19] | activity change, positive = activation [20] 5.42% | Potency [6] | Potency [7] | Potency [8] | Potency [9] | Potency [10] | Potency [11] | Potency [12] | max response [13] 19.3% | Potency [14] | Potency [15] | Potency [16] | Potency [17] | Potency [18]

CCCCCCCCOc1ccc(C(=O)O)cc1
inactive: Potency [1] | Potency [2] | Potency [3] | outcome [4] | Potency [5] | Potency [6] | Potency [7] | Potency [8] | Potency [9] | Potency [10] | Potency [11] | Potency [12] | max response [13] -8.38% | Potency [14] | Potency [15] | Potency [16] | Potency [17] | Potency [18]

O=c1[nH]ncc2ccccc12
inactive: Potency [1] | Potency [2] | Potency [3] | outcome [4] | Potency [5] | Potency [6] | Potency [7] | Potency [8] | Potency [9] | Potency [11] | Potency [12] | max response [13] 6.19% | Potency [14] | Potency [16] | Potency [17] | Potency [18]

CCCCCCCCN
inactive: Potency [1] | Potency [2] | Potency [3] | outcome [4] | Potency [5] | Potency [6] | Potency [7] | Potency [8] | Potency [9] | Potency [11] | Potency [12] | max response [13] -0.288% | Potency [14] | Potency [16] | Potency [17] | Potency [18]

— PubChem BioAssay (Tox21)
